# This is a sample that favours compounds with a hit; in the whole collection about 3.7% have one here.
# TMEM16A act = TMEM16A chloride channel activators or potentiators, primary screen, cell-based, HTS; Anoctamin-1 (Mus musculus), Q8BHY3; HEK293 TMEM16A/YFP-H148Q/I152L, iodide quench fluorescence; hits give low values; B-score at 10 µM; 340,000 compounds, 0.3% hits; AID 623877, 2012;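 active = fluorescence-ratio B-score plate-corrected deviation score at least 3 library SD below zero, with starting fluorescence score within 5 deviations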;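 note: channel opened by trigger with iodide after compound preincubation; score built on the fluorescence ratio of max minus min over baseline; more negative score means more quench and so TMEM16A activation or potentiation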
# CHT inh = inhibitors of human choline transporter CHT | High affinity choline transporter 1 (Homo sapiens), Q9GZV3 | CHT-expressing cells, membrane potential dye, choline response; hits give low values | B-score at 10 µM | 310,000 compounds, 0.86% hits | AID 488975, 2010;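 active = B-score over 3 SD under the library average, and starting fluorescence ratio not unusually high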;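 note: choline stimulus applied at its EC90 after an EC20 pre-addition; B-score computed on integrated fluorescence ratio after choline addition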
# Target sequence (Q9GZV3 whole entry, looked up): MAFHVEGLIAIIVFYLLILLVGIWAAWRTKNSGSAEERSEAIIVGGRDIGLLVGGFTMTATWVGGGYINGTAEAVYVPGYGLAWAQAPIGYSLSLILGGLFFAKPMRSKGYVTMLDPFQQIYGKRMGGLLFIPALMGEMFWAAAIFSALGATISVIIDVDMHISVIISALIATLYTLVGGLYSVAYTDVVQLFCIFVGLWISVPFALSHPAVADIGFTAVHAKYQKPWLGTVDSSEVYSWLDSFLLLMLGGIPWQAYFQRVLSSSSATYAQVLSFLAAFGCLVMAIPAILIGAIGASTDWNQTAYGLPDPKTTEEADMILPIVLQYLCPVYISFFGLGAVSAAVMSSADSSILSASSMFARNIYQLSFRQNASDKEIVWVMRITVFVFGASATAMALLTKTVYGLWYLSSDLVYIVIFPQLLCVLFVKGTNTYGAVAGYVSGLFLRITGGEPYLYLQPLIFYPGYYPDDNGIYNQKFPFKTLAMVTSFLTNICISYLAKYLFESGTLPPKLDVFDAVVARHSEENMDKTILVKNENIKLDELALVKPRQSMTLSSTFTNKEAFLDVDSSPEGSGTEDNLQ
# TMEM16A inh = TMEM16A chloride channel inhibitors, primary screen, cell-based, HTS; Anoctamin-1 (Mus musculus), Q8BHY3; normalized B-score (activity score, 25-100; higher = stronger inhibition) at 10 µM; AID 588511, 2011; 310,000 compounds, 1.2% hits; HEK293 TMEM16A/YFP iodide influx fluorescence, ionomycin;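 active = ratio plate-corrected score three or more library SD toward inhibition, starting fluorescence score within five deviations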;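 note: score derived from kinetic fluorescence span divided by baseline fluorescence per well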
# CHT allo act = CHT positive allosteric modulators, primary screen, cell-based, membrane potential dye, choline EC20 | High affinity choline transporter 1 (Homo sapiens), Q9GZV3 | CHT-expressing cells; hits give high values; LV-AA mutant CHT in HEK293 cells | B-score at 10 µM | 310,000 compounds, 0.49% hits | AID 488977, 2010;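 active = initial fluorescence not abnormally high and integrated response B-score, plate-corrected, over 3 SD above library mean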
# GPR7 antagonist = GPR7 receptor antagonists, primary screen, cell-based, fluorescence, single concentration | GPR7-expressing cells, fluorescence antagonist assay | inhibition, % at 4.4 µM | 290,000 compounds, 1.1% hits | Neuropeptides B/W receptor type 1 (Homo sapiens), P48145; in the data active = inhibition above about 16%, passing the limit was not always enough;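 note: cells stimulated with the agonist NPW; 0% = agonist with vehicle and 100% = vehicle without agonist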
# Kir21 inh = inhibitors of mouse Kir2.1 inward-rectifier potassium channel | Inward rectifier potassium channel 2 (Mus musculus), P35561 | HEK293-Kir2.1, FluxOR thallium flux fluorescence; hits give low values | B-score at 10 µM | 310,000 compounds, 0.85% hits;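 active = fluorescence ratio B-score at or below minus 3 SD of library scores, with starting-brightness B-score within 2 SD, cut at about -4.2 in these data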;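 note: channel flux triggered by added potassium and thallium sulfate stimulus; B-score of peak minus minimum fluorescence over baseline after thallium stimulus; more negative B-score means stronger Kir2.1 block with less thallium influx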
# CHT block conf = CHT inhibitors, confirmation, cell-based, membrane potential dye, duplicate | shares compounds with CHT inh | CHT-expressing cells, choline membrane potential dye; LV-to-AA substituted CHT, HEK293 cells | CHT activity remaining % of control (hits give low values), % at 10 µM | 2,400 compounds, 70% hits | AID 493221, 2011;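 active = choline transporter activity left, mean of duplicates at 10 µM, below buffer-only control mean minus 3 SD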;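 note: depolarization triggered by choline at its EC90 following an EC20 pre-addition; 0% = hemicholinium-3 full block and 100% = buffer-only control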
# HEK293 MPD ctr = membrane potential effects in parental HEK293, counter-screen for CHT inhibitor project, cell-based, membrane potential dye; 2,400 compounds, 4% hits; choline response; active = decrease or increase beyond buffer ±3SD; shares compounds with CHT inh; membrane potential ratio readout (active if shifted either direction beyond buffer ±3SD; no single direction) at 10 µM;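 note: parental cells lack the transporter so any hit is non-specific; ratio is peak minus trough fluorescence over baseline after EC90 choline challenge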
# * = called active by the depositor; i = inactive; · = no result shown.
SMILES,TMEM16A act,CHT inh,TMEM16A inh,CHT allo act,GPR7 antagonist,Kir21 inh,CHT block conf,HEK293 MPD ctr
CSc1nnc(-c2sccc2OCc2ccc(C)cc2)n1C,i,-5.35*,i,i,-4.0,-4.3*,67.5%*,-9.82*
Cc1ccc(C2(C)NC(=O)N(CC(=O)Nc3cc(S(=O)(=O)N4CCOCC4)ccc3OC(C)C)C2=O)cc1 (stereo not given),i,·,·,·,·,·,·,·
Cc1ccccc1OCCCC(=O)Nc1ccc(S(=O)(=O)Nc2onc(C)c2C)cc1,i,i,i,i,-3.4,-0.99,·,·
Cc1ccc(N(CC(=O)NC2CCCCC2)S(=O)(=O)c2cccs2)cc1,i,i,i,i,15.5,1.04,·,·
O=C(NNc1cc(Br)c(O)c(Br)c1)c1ccccc1,i,-7.37*,i,i,-15.2,-0.31,47.3%*,i
CC(C)(C)N/N=C/c1cc(Cl)cc([N+](=O)[O-])c1O,i,-5.85*,i,i,0.1,0.46,58.6%*,i
O=C(NC(=S)Nc1cccc(NC(=O)c2ccc(Cl)cc2Cl)c1)c1cccs1,i,i,i,i,-9.4,0.28,·,·
Clc1cccc(COn2c(-c3ccc(Cl)cc3Cl)nc3ncccc32)c1,i,i,i,i,-10.8,-2.31,·,·
CCCn1c(=O)c(C(=O)NCc2ccccn2)c(O)c2ccccc21,i,-5.69*,i,i,-12.6,·,i,i
Cc1cccc(N2CCN(C(=O)C3CCN(c4ncnc5c4nc4n5CCCCC4)CC3)CC2C)c1 (stereo not given),i,-5.02*,i,i,0.0,0.25,43.1%*,i
Cc1cc(C)cc(OCC(=O)O/N=C(\N)c2cccnc2)c1,i,·,·,·,1.7,-1.04,·,·
Cc1ccc(N2CCN(C(=O)C3CCCN(c4ncnc5c4nc4n5CCCCC4)C3)CC2)c(C)c1 (stereo not given),i,-5.94*,i,i,-3.5,2.4,45.1%*,i
Cc1ccc(Nc2nc(CSc3nnc(-c4ccc(F)cc4)n3C)cs2)cc1,i,-5.96*,i,i,9.4,-3.49,47.9%*,i
CCC(CC)CN1CCN=C1Nc1ccccc1,i,i,i,i,·,·,·,·
CCn1nc([N+](=O)[O-])c2c(-c3nc4ccccc4o3)c(N)n(CCCOC)c2c1=O,i,i,i,i,-7.5,0.64,·,·
CCCCn1c(SCc2nnc(-c3ccccc3)o2)nc2c1c(=O)n(C)c(=O)n2C,i,-5.64*,i,i,-16.4,0.1,34.1%*,i
O=C(NCCc1ccccc1)c1ccc2c(=O)[nH]c3c(C(=O)NCC4CCCO4)sc(=S)n3c2c1 (stereo not given),i,-10.3*,i,i,0.5,0.28,-19.4%*,i
COc1ccc(S(=O)(=O)N2CCCCC2)cc1NC(=O)c1cccc(S(=O)(=O)N2CC(C)OC(C)C2)c1 (stereo not given),i,·,·,·,·,·,·,·
Cc1nnc(NC(=O)c2nc(S(=O)(=O)Cc3ccccc3)ncc2Cl)s1,i,-10.7*,i,i,-16.4,-0.01,27.5%*,i
CC(C)=CCc1c(O)cc2oc3c(CC=C(C)C)c(O)c(O)c(CC=C(C)C)c3c(=O)c2c1O,i,-6.51*,100*,i,·,0.12,i,i
O=S(=O)(c1ccc(NC(=S)NN=Cc2ccccc2O)cc1)N1CCCCC1,i,·,·,·,·,·,·,·
Nc1ccc(C(=O)NCCCSc2ccccc2)cc1[N+](=O)[O-],i,i,i,i,-4.1,-0.91,·,·
COCc1nnc(NC(=O)CS(=O)(=O)c2ccc(C)cc2)s1,i,i,i,i,-2.8,-0.78,·,·
COc1ccc(OC)c(C=NNC(=O)c2ccccc2NS(=O)(=O)c2cccs2)c1,i,·,·,·,·,·,·,·
CCOc1ccc(Nc2cc(C)nc(-n3nc(C)cc3C)n2)cc1,i,-6.12*,i,i,14.8,0.79,i,i
SMILES,TMEM16A act,CHT inh,TMEM16A inh,CHT allo act,GPR7 antagonist,Kir21 inh,CHT block conf,HEK293 MPD ctr
CCN(CC(=O)NCc1cccs1)C(=O)c1cccc(Cl)c1,i,·,·,·,·,·,·,·
Cc1cccc(C)c1OCC(=O)Nc1ccc(N2CCOCC2)cc1,i,i,i,i,-4.6,0.47,·,·
COc1ccc(C(=O)NCCc2c[nH]c3ccccc23)cc1OC,i,i,i,i,10.4,-0.93,·,·
O=C(Nc1cc(-c2nc3ccccc3s2)ccc1Cl)c1ccc2c(c1)OCO2,i,i,i,i,-2.7,0.13,·,·
CC1CCCCC1NC(=O)C1CCCN(S(=O)(=O)c2ccc(-n3cnnn3)cc2)C1 (stereo not given),i,-9.53*,i,i,-2.0,-0.61,52.3%*,i
O=[N+]([O-])c1cc(Cc2ccccc2)cc(C=Nc2ccc(N3CCOCC3)cc2)c1O,i,-5.86*,i,i,-6.1,-0.71,65.9%*,i
O=C(C[n+]1cccc(Br)c1)c1cccs1,i,-9.17*,i,i,-13.4,-1.22,26.4%*,i
Oc1ccccc1CNc1cccc2cccnc12,i,i,i,i,-12.9,-1.21,·,·
Cc1ccccc1C(=O)N=c1ccn(-c2nc3ccccc3nc2NS(=O)(=O)c2ccc(F)cc2)cc1,i,-5.93*,i,i,-6.3,1.15,i,i
O=C(N/N=C/c1ccccc1F)NC12CC3CC(CC(C3)C1)C2,i,i,i,i,-14.2,1.15,·,·
Cc1nn2c(N3CCN(C)CC3)c3c(nc2c1-c1ccccc1)CCCC3,i,-9.6*,i,i,-2.8,-2.03,31.7%*,i
